# Data: PubChem BioAssay AID1345085 (National Center for Advancing Translational Sciences (NCATS), 2018)
# Records with an inconclusive call do not appear. Unmarked numbers belong to inactive results. Active and inactive are the calls of the source. Calls come from the whole dose curve; as a rule, active = well fitted cell-killing curve with a large enough effect; inconclusive = small, poorly fitted or top-dose-only effect, or effect the other way; inactive = no such curve, though single readings can be large or run the other way.
# System: SKOV3
# Assay: Confirmatory qHTS for gynecologic anti-cancer compounds from libraries of approved drugs and bioactive compounds; note: nearly all actives have a fitted effect of over 55% in size
# Conditions: gynecologic cancer cell panel viability, ATPlite luminescence, 48 h; series mostly up to 57.6 µM; activity change, negative = viability loss: at the top concentration
# Procedure, shortened: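 Seeding 1,000 cells per well preceded overnight (16 h) attachment, after which 48 h drug treatment across 57.5 uM–0.977 nM (11 points) was applied. Remaining cellular ATP, detected by ATPlite luminescence, defined IC50.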
# % is set by controls: 0 for no effect and ±100 for the full control effect; potency is the fitted concentration of half-maximal effect.
SMILES,"activity change, negative = viability loss [%]",Potency
CCCCN(CCCC)C(=O)CN1C[C@H](c2ccc3c(c2)OCO3)[C@@H](C(=O)O)[C@@H]1c1ccc(OC)cc1,-4.83,–
C=CC(=O)Nc1cccc(Oc2nc(Nc3ccc(N4CCN(C)CC4)cc3)ncc2Cl)c1,–,1720 nM (active)
COc1cc(Nc2ncc3c(n2)-c2ccc(Cl)cc2C(c2c(F)cccc2OC)=NC3)ccc1C(=O)O,-8.42,–
FC(F)(F)c1ccc(/C=C/c2nc(COc3ccc(CCCCn4ccnn4)cc3)co2)cc1,-6.4,–
